Test results reported in PubChem BioAssay (NCI).
This is part of a sample that, as a whole, favours compounds with a hit. Of some 83,000 tested, about 20% had one in any assay.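 Cells were grown in 96-well plates and exposed to the test compound at a single concentration for 48 hours; results are reported as percent growth, with values below 10 considered active.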 A number with no mark means an inactive call. The source made the active and inactive calls.

What was measured:
Assay in all cases: NCI-60 one-dose screen, 48 h (100 = growth as untreated, 0 = no growth, -100 = all killed)
Conditions in all cases: 10 µM unless noted
[1] = system: SR leukemia
[2] = system: RPMI-8226 leukemia
[3] = system: OVCAR-8 ovarian
[4] = system: OVCAR-5 ovarian
[5] = system: OVCAR-4 ovarian
[6] = system: SK-OV-3 ovarian
[7] = system: IGROV1 ovarian
[8] = system: OVCAR-3 ovarian
[9] = system: HS 578T breast
[10] = system: NCI/ADR-RES ovarian
[11] = system: T-47D breast
[12] = system: BT-549 breast
[13] = system: MDA-MB-435 melanoma
[14] = system: SW-620 colon
[15] = system: MCF7 breast
[16] = system: HCT-116 colon
[17] = system: HCC-2998 colon
[18] = system: KM12 colon

SMILES	growth [1]	growth [2]	growth [3]	growth [4]	growth [5]	growth [6]	growth [7]	growth [8]	growth [9]	growth [10]	growth [11]	growth [12]	growth [13]	growth [14]	growth [15]	growth [16]	growth [17]	growth [18]
CC(C)NC(=O)N1C(=O)CCC1NNC(=O)c1ccc([N+](=O)[O-])cc1 (centres undefined)	94.9%	110%	111%	103%	97.9%	113%	104%	105%	117%	95%	94.9%	102%	98.6%	112%	97.8%	95.7%	98.6%	102%
COc1nc(N)nc(-n2c(-c3ccc(C)cc3)nc3ccccc32)c1NCc1ccc(C)cc1	80.5%	81.2%	94.1%	88.5%	95%	110%	80.1%	111%	83.6%	90.1%	79%	101%	102%	98.1%	91.8%	84.5%	103%	89.6%
O=C(Nc1sc2c(c1C(=O)O)CCCC2)c1cccc(C(F)(F)F)c1	115%	80.9%	94.6%	98.5%	86.2%	83.8%	96.3%	94.3%	98.2%	93.3%	73.4%	93.1%	86.2%	90.6%	63.5%	80.2%	101%	89.9%
COc1ccc(-c2nc(N/N=C/c3cccc(O)c3)nc(N3CCOCC3)c2C#N)cc1	-20.3% (active)	32.1%	68.8%	117%	89.3%	104%	71.2%	75.8%	69.3%	74.8%	72%	84.6%	97.7%	58.9%	61.7%	59.1%	108%	72.2%
COc1cc2nc(-c3ccc(C(F)(F)F)cc3)cc(OCCCN3CCCCC3)c2cc1OC	8.2% (active)	24.8%	52.4%	57.7%	54.7%	77.8%	31.8%	60.1%	59.1%	49.7%	35.3%	39.3%	-6.42% (active)	30.4%	36.2%	25.5%	56%	36.6%
C#Cc1cccc(NC(=O)Nc2cccc(N=C=S)c2)c1	88.9% [8.25 µM]	99.3% [8.25 µM]	98.6% [8.25 µM]	102% [8.25 µM]	99.6% [8.25 µM]	120% [8.25 µM]	98.4% [8.25 µM]	115% [8.25 µM]	95.6% [8.25 µM]	106% [8.25 µM]	100% [8.25 µM]	102% [8.25 µM]	97.3% [8.25 µM]	104% [8.25 µM]	86.1% [8.25 µM]	95.5% [8.25 µM]	105% [8.25 µM]	106% [8.25 µM]
O=C(CN1CCOCC1)Nc1ccc2ncnc(Nc3ccc(OCc4cccc(F)c4)c(Cl)c3)c2c1	64.3%	44.7%	63.1%	69.2%	72%	6.86% (active)	23.2%	58%	100%	44.7%	18.5%	70.8%	72.1%	109%	54.7%	64.5%	88.6%	83.2%
O=C(OC(OC(=O)c1cc(Cl)cc(Cl)c1)c1cccc2ccccc12)c1ccccc1 (centres undefined)	94.5%	98%	93.7%	105%	103%	101%	96.5%	97.6%	98.2%	99.7%	98.8%	113%	111%	97.1%	84.8%	93.1%	83.4%	102%
Brc1ccc(C2CC(c3cccc(Nc4ccncc4)c3)=NN2c2ccccc2)cc1 (centres undefined)	4.53% (active)	50.5%	77.6%	89.3%	70.3%	84.4%	58.3%	80%	90.9%	79.2%	87.8%	84%	70.5%	-33.1% (active)	24.5%	77.4%		46.9%
Fc1ccc(C2CC(c3cccc(Nc4ccncc4)c3)=NN2c2ccccc2)cc1 (centres undefined)	2.49% (active)	1.2% (active)	55.1%	85.3%	51.9%	70.8%	44%	64%	73.1%	73%	71%	87.7%	-54.8% (active)	-65.4% (active)	8.89% (active)	61.9%	3.99% (active)	8.85% (active)
CCOC(=O)Oc1c(OC)cc(C(=O)O[C@@H]2C[C@@H]3CN4CCc5c([nH]c6cc(OC)ccc56)[C@H]4C[C@@H]3[C@H](C(=O)OC)[C@H]2OC)cc1OC	-2.39% (active)	-5.39% (active)	75.9%	90.5%	94.7%	91.9%	82.3%	38.5%	72.1%	56.5%	38.6%	77.5%	70.9%	48.4%	83.8%	1.57% (active)	68.7%	39.8%
C[C@H]1[C@H](C)CC[C@]2(CO)CC[C@]3(C)C(=CC[C@@H]4[C@@]5(C)Cc6c([nH]c7ccccc67)C(C)(C)[C@@H]5CC[C@]43C)[C@H]12	75.8%	83.7%	77%	116%	89.8%	96.9%	88.8%	87.4%	74.6%	90.6%	68.3%	85.2%	90.3%	96.2%	74.1%	61.5%	86%	73.8%
C=C(C)[C@@H]1CC[C@]2(CO)CC[C@]3(C)[C@H](CC[C@@H]4[C@@]5(C)CCCNC(C)(C)[C@@H]5CC[C@]43C)[C@@H]12	-40.4% (active)	-36.9% (active)	23.5%	75%	31.8%	92.2%	36.3%	44.4%	46.8%	44.8%	36.5%	77.1%	13.5%	-66.5% (active)	-12.6% (active)	-78.9% (active)		23.2%
CC(=O)Nc1ccc(C(=O)Nc2cc(-c3ccccc3)ccc2N)cc1	39.4%	83.6%	54.9%	60.5%	76.7%	67.9%	94%	75.2%	92%	42.9%	66%	102%	60.1%	59.3%	55.6%	50.1%	90.7%	73.2%
N#CC1=C(N)Oc2c(ccc3ccccc23)C1c1ccc([N+](=O)[O-])cc1 (centres undefined)	20.2%	89.5%	93.3%	95.7%	90.8%	80%	50.4%	76.5%	87.5%	52.8%	74.6%	83.1%	6.07% (active)	55.5%	51.8%	68.8%	85.9%	50.4%
CN1CCN(c2ccc(NC3=C(Cl)C(=O)c4ncccc4C3=O)cc2C#N)CC1	3.52% (active)	37.7%	26.8%	73.5%	-97.7% (active)	86.3%	-29.1% (active)	-63.7% (active)	61.4%	73.1%	-33.3% (active)	96.3%	-92.9% (active)	-75.3% (active)	-59.9% (active)	-56.7% (active)	96.7%	105%
C[C@@H]1CN(Cc2ccc(/C=C/c3n[nH]c4ccc5nc(-c6cn[nH]c6C(F)(F)F)c6c(c5c34)CCCC6)cc2)C[C@H](C)O1	7.98% (active)	34.3%	33.4%	19.7%	29.9%	22.5%	1.46% (active)	38.2%	3.34% (active)	28.7%	49.8%	39.6%	46.7%	-16.6% (active)	12.4%	4.51% (active)	27.6%	19.8%
